# Screening data: PubChem, Broad Institute
# Pf Dd2 growth – P. falciparum Dd2 growth inhibitors, primary screen, SYBR Green fluorescence, single dose replicates | 72 h; hits give low values | activity change, % at 10 µM | hit rate 2.3% among 94,000; in the data active = activity change below about -80%; inconclusive = no clear call, values can overlap the other calls
# C diff growth – C. difficile growth inhibitors, primary screen, HTS | hit rate 0.25% among 86,000 | growth activity, negative = inhibition, % at 16 µg/mL (by protocol) | Clostridium difficile clinical isolate growth, OD600, 24 h; hits give low values;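 active = mean growth activity at or below -80% and every replicate also at or below -80%; inconclusive = mean at or below -80% but some replicate above -80%; inactive = mean growth activity above -80%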
# T cruzi growth-1 – T. cruzi intracellular proliferation inhibitors, primary screen, cell-based, beta-gal Tulahuen parasites, NIH3T3 host, luminescence; inhibition, % at 8.34 µM; T. cruzi beta-gal in NIH3T3, GalScreen luminescence, 90 h; AID 624255, 2012; hit rate 5.9% among 77,000;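 active = mean inhibition above about 93%, with at least 55% of replicates each passing it, limit read from the data, passing the limit was not always enough; inconclusive = only one of those two conditions holds; inactive = neither condition holds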
# T cruzi growth-2 – T. cruzi intracellular proliferation inhibitors, confirmation, cell-based, NIH3T3 host, beta-gal parasite, luminescence, cherry-pick; shares compounds with T cruzi growth-1; T. cruzi beta-gal in NIH3T3, GalScreen luminescence, 90 h; inhibition, % at 8.35 µM; hit rate 72% among 5,600; AID 651739, 2012;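 active = mean replicate inhibition above about 95% and at least 55% of replicates individually reaching it, limit read from the data; inconclusive = only one of the two criteria is met; inactive = neither criterion is met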
# T cruzi growth-3 – inhibitors of intracellular T. cruzi replication, confirmation, NIH3T3 host cells, beta-gal parasites, cherry-pick, set 2; inhibition, % at 2.09 µM; T. cruzi beta-gal in NIH3T3, GalScreen luminescence, 90 h; shares compounds with T cruzi growth-1; AID 651740, 2012; hit rate 21% among 5,600;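 active = mean inhibition above about 95%, with at least 55% of replicates also reaching it, limit read from the data; inconclusive = meets just one of the two conditions; inactive = meets neither condition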
# 3T3 cytotox – cytotoxicity in mouse NIH/3T3 fibroblasts, confirmation, cytotoxicity control for T. cruzi proliferation inhibitor project, cell-based, cherry-pick, single point. cytotoxicity (signal decrease), % at 8.35 µM. shares compounds with T cruzi growth-1. hit rate 14% among 5,600. NIH/3T3 viability, CellTiter-Glo ATP luminescence, 90 h;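 active = mean signal decrease across replicates above about 35% based on untreated-well scatter, with enough replicates individually passing, limit read from the data; inconclusive = no rule stated though some were filed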
# 3T3 cytotox 2 – NIH/3T3 fibroblast cytotoxicity, confirmation, cytotoxicity control, cell-based, cherry-pick, single point, set 2; shares compounds with T cruzi growth-1; AID 651744, 2012; inhibition, % at 24.9 µM; hit rate 56% among 5,600; NIH/3T3 viability, CellTiter-Glo ATP luminescence, 90 h;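 active = mean loss of cell viability signal at or above a set limit, and enough replicates individually reaching it; inconclusive = meets only the mean limit or only the replicate share; inactive = meets neither condition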
# Hits are given with their value; - = inactive; ? = inconclusive; . = not tested or not shown. In the library only some 6.8% were active in any assay of this set; here they are far more common.
SMILES,Pf Dd2 growth,C diff growth,T cruzi growth-1,T cruzi growth-2,T cruzi growth-3,3T3 cytotox,3T3 cytotox 2
COCc1cn(CC[C@H]2CC[C@@H](NC(=O)Nc3ccc(OC)cc3)[C@H](CO)O2)nn1,-,-,-,.,.,.,.
CCc1cnc(N2[C@H](C#N)[C@H](c3ccc(-c4cccc(F)c4)cc3)[C@@H]2CO)s1,-,-,101.8,98.0,107.8,-,-
CC(C)C#Cc1ccc2c(c1)O[C@H](CN(C)Cc1ccccc1)[C@H](C)CN([C@H](C)CO)S2(=O)=O,-,-,105,102,-,-,103
C[C@@H]1CN([C@H](C)CO)C(=O)c2cc(NC(=O)c3ccccc3)ccc2O[C@@H](C)CCCCO[C@@H]1CN(C)Cc1ccccc1,-,-,?,108,-,-,35
c1ncc(-c2ccc(C3[C@@H]4CN(Cc5ccc6c(c5)OCO6)C[C@H]3N4)cc2)cn1 (stereo partly drawn),-,-,.,.,.,.,.
N#C[C@H]1[C@H](c2ccc(C#CC3CC3)cc2)[C@H](CO)N1S(=O)(=O)c1ccccc1,-,-,100.6,102.8,109.4,-,34.3
CC(C)C#Cc1ccc2c(c1)O[C@H](CN(C)Cc1ccccc1)[C@@H](C)CN([C@H](C)CO)S2(=O)=O,-,-,-,.,.,.,.
C[C@@H]1CCCCO[C@H](CN(C)S(=O)(=O)c2cn(C)cn2)[C@@H](C)CN([C@@H](C)CO)C(=O)c2cc(NC(=O)CCCN(C)C)ccc2O1,-,-,-,.,.,.,.
C[C@H]1CN([C@@H](C)CO)C(=O)c2cccc(NC(=O)C3CCOCC3)c2O[C@H]1CN(C)Cc1ccc(C(=O)Nc2ccccc2N)cc1,-,-,-,.,.,.,.
CO[C@H]1CN(C)C(=O)c2ccc(NC(=O)C3CC3)cc2OC[C@H](C)N(Cc2ccccc2)C[C@@H]1C,-,-,.,.,.,.,.
C[C@@H]1CN([C@H](C)CO)C(=O)c2cc(NS(=O)(=O)c3ccccc3)ccc2O[C@@H](C)CCCCO[C@H]1CN(C)S(=O)(=O)c1ccccc1,-,.,-,.,.,.,.
COc1ccc(S(=O)(=O)Nc2ccc3c(c2)C(=O)N([C@@H](C)CO)C[C@@H](C)[C@H](CN(C)S(=O)(=O)c2ccc(Cl)cc2)OCCCC[C@@H](C)O3)cc1,-,-,?,105,104,-,33
COc1ccc2c3c([nH]c2c1)[C@H](CO)N(Cc1ccc2c(c1)OCO2)CC31CN(C(=O)Nc2c(C)noc2C)C1,-,-,.,.,.,.,.
COc1cccc(-c2ccc([C@@H]3[C@@H](CO)N4CCCCN(C(=O)c5ccc(F)cc5)C[C@H]34)cc2)c1,-,-,-,.,.,.,.
Cc1ccc(S(=O)(=O)Nc2ccc3c(c2)C(=O)N([C@H](C)CO)C[C@@H](C)[C@H](CN(C)S(=O)(=O)c2ccc(F)cc2)OCCCC[C@@H](C)O3)cc1,-,-,109,102,-,-,-
COc1ccc2c3c([nH]c2c1)[C@@H](CO)N(C)CC31CCN(C(=O)Nc2c(C)noc2C)CC1,-,-,.,.,.,.,.
COc1ccc(CN(C)C[C@H]2Oc3ccc(NS(=O)(=O)c4ccc(C)cc4)cc3CC(=O)N([C@H](C)CO)C[C@@H]2C)cc1,-,-,.,.,.,.,.
C[C@@H]1CN([C@@H](C)CO)C(=O)c2cccc(NS(=O)(=O)c3ccc(F)cc3)c2O[C@H]1CN(C)Cc1ccc(C(=O)Nc2ccccc2N)cc1,-,-,.,.,.,.,.
Cc1ccc(-c2ccc3c(c2)O[C@@H](CN(C)Cc2ccncc2)[C@@H](C)CN([C@H](C)CO)S3(=O)=O)cc1,-,-,123,97,101,-,94
Cc1noc(C)c1S(=O)(=O)N(C)C[C@@H]1OCc2ccccc2-c2c(n(C)c3ccccc23)C(=O)N([C@@H](C)CO)C[C@@H]1C,-,-,-,.,.,.,.
C/C=C/c1ccc([C@H]2[C@@H](CNS(C)(=O)=O)N(CC3CCCC3)[C@H]2CO)cc1,-,-,-,.,.,.,.
COc1ccc(CN(C)C[C@@H]2OCCCC[C@H](C)Oc3ccc(NC(=O)Nc4ccc(OC)cc4)cc3C(=O)N([C@@H](C)CO)C[C@@H]2C)cc1,-81,.,100,107,-,-,63
CCC(=O)N1CC2(C1)[C@H](c1ccccc1)[C@H](CO)N2CCC(F)(F)F,-,-,.,.,.,.,.
C[C@@H]1CN([C@@H](C)CO)C(=O)c2cc(NC(=O)CCCCCC(=O)Nc3ccccc3N)ccc2O[C@@H]1CN(C)S(=O)(=O)c1ccc(Cl)cc1,-,-,.,.,.,.,.
COCC#Cc1ccc2c(c1)O[C@H](CN(C)Cc1cccnc1)[C@H](C)CN([C@H](C)CO)S2(=O)=O,-,-,-,.,.,.,.
SMILES,Pf Dd2 growth,C diff growth,T cruzi growth-1,T cruzi growth-2,T cruzi growth-3,3T3 cytotox,3T3 cytotox 2
C[C@H]1CN([C@@H](C)CO)C(=O)c2cccc(NC(=O)c3ccncc3)c2O[C@H]1CN(C)C(=O)Nc1cccc2ccccc12,-,-,96,?,-,-,-
C[C@@H]1CN([C@@H](C)CO)S(=O)(=O)c2ccc(-c3cncnc3)cc2O[C@H]1CN(C)Cc1ccncc1,-,-,-,.,.,.,.
COc1cccc(C(=O)N2C[C@@H]3[C@H](c4ccccc42)[C@@H](CO)N3C(=O)c2ccc(F)cc2)c1,-,-,-,.,.,.,.
C[C@@H]1CCCCO[C@H](CN(C)C(=O)Nc2ccccc2)[C@@H](C)CN([C@H](C)CO)C(=O)c2cc(NC(=O)C3CCCCC3)ccc2O1,-,-,-,.,.,.,.
N#C[C@H]1[C@@H](c2ccc(C3=CCCC3)cc2)[C@@H](CO)N1C(=O)C1CCC1,-,-,-,.,.,.,.
C[C@@H]1CN([C@@H](C)CO)S(=O)(=O)c2ccc(C#CC3CC3)cc2O[C@H]1CN(C)CC1CCOCC1,-,-,109,-,-,65,89
Cc1ccc(S(=O)(=O)Nc2ccc3c(c2)C(=O)N([C@@H](C)CO)C[C@H](C)[C@H](CN(C)Cc2ccc(C(F)(F)F)cc2)O3)cc1,-,.,99,103,100,-,99
COc1cccc(C#Cc2ccc3c(c2)O[C@H](CN(C)S(=O)(=O)c2ccccc2F)[C@@H](C)CN([C@H](C)CO)S3(=O)=O)c1,-,-,127,109,115,-,42
COc1ccc(S(=O)(=O)Nc2ccc3c(c2)C(=O)N([C@@H](C)CO)C[C@@H](C)[C@@H](CN(C)S(=O)(=O)c2ccc(Cl)cc2)OCCCC[C@@H](C)O3)cc1,-,-,-,.,.,.,.
O=C(C[C@H]1CC[C@@H]2[C@H](COC[C@@H](O)CN2Cc2cccc(C(F)(F)F)c2)O1)NCc1ccccc1,-,-,-,.,.,.,.
C[C@@H]1CN([C@H](C)CO)S(=O)(=O)c2ccc(-c3cncnc3)cc2O[C@@H]1CN(C)Cc1ccncc1,-,-,-,.,.,.,.
O=C(C[C@@H]1CC[C@H]2[C@@H](COC[C@H](O)CN2Cc2cc(F)ccc2F)O1)NCc1ccccc1,-,.,-,.,.,.,.
COCC(=O)Nc1ccc2c(c1)C(=O)N(C)C[C@H](OC)[C@H](C)CN(Cc1ccncc1)[C@@H](C)CO2,-,.,-,.,.,.,.
